# Source: PubChem BioAssay
# Active and inactive are the calls of the source.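 The calls were made as follows, unless noted: active = compound raising the membrane signal above positive-control mean plus 3 SD in both repeats, and a primary screen hit; inactive = the rest.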
# Molecular target: Short transient receptor potential channel 6 (Mus musculus) (UniProt Q61143)
# Test: positive modulators of mouse TRPC6 channel – HEK293 cells, membrane potential dye, duplicate, selectivity assay for TRPC4 potentiator project, confirmation (AID 434952)
# Settings: HEK293 TRPC6, membrane potential dye fluorescence, at 10 µM, maximal acetylcholine added after compound; stronger effect = higher value
# Chain of Short transient receptor potential channel 6 (Mus musculus) (Q61143 whole entry, looked up): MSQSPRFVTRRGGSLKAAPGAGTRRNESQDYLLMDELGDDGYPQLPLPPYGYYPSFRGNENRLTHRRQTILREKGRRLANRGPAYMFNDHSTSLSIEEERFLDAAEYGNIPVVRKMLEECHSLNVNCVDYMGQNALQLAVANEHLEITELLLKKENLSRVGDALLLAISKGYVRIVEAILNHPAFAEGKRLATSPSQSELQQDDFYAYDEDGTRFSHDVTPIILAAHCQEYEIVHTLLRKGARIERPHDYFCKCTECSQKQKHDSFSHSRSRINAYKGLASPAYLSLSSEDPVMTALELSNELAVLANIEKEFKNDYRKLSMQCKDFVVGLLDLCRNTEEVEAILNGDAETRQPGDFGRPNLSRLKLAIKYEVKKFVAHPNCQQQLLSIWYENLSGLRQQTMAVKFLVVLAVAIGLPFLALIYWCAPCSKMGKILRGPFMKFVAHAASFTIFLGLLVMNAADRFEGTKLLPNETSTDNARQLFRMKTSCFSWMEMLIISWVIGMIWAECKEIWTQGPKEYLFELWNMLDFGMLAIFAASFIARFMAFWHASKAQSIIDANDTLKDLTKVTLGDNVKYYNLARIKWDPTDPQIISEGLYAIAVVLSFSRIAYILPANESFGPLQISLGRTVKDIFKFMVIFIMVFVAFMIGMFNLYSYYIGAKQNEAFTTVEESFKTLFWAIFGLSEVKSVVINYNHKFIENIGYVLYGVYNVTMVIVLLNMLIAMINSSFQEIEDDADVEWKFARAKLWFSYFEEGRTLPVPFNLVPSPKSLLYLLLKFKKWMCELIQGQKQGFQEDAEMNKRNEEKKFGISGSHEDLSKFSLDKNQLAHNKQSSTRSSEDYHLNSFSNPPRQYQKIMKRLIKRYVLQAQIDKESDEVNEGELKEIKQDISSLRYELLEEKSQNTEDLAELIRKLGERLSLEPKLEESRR
row,SMILES,outcome
1,CC(C)c1ccc(NC(=S)N(C)CCc2ccccn2)cc1,inactive
2,CCN1CCN(c2ccc(S(=O)(=O)N3CCCCC3)cc2NC(=O)COc2ccccc2)CC1,inactive
3,COC(=O)c1ccccc1N=Nc1c(N)[nH][nH]c1=O,inactive
4,CCc1nc(NCCc2ccccn2)c2nnn(Cc3ccccc3F)c2n1,inactive
5,COC(=O)c1ccc(N2CCN(C)CC2)c(NC(=O)COc2ccccc2)c1,inactive
6,CCC1(c2ccc(F)cc2)NC(=O)N(CC(=O)c2cc(C)n(C3CC3)c2C)C1=O (stereo not given),inactive
7,CCOC(=O)C1(CC2CCCCO2)CCN(Cc2c(C)cc(C)cc2-n2cccn2)CC1 (stereo not given),inactive
8,Cc1ccc(Cl)cc1NC(=O)CNCC(c1ccccc1)N(C)C (stereo not given),inactive
9,CCOC(=O)C1(CCOc2ccccc2)CCN(Cc2ccc3c(c2)OCCO3)CC1,inactive
10,CCOc1ccccc1CN1CCNC(=O)C1CC(=O)N(C)CCc1ccccn1 (stereo not given),inactive
11,CN(CCc1ccccn1)C(=O)CC1C(=O)NCCN1Cc1ccccc1C(F)(F)F (stereo not given),inactive
12,Cc1ccc(C)c(OCCCCCn2ccnc2)c1,inactive
13,O=C(C1CCCN(Cc2ccccc2F)C1)N1CCc2ccccc2C1 (stereo not given),inactive
14,CCOC(=O)C1(CCCc2ccccc2)CCN(Cc2cn(CC)nc2C)CC1,inactive
15,NCCSc1c(-c2ccc(Cl)cc2)[nH]c2ccccc12,inactive
16,CN(C)CCCN(C(=O)c1ccc(C(=O)c2ccccc2)cc1)c1nc2ccc(F)cc2s1,inactive
17,COc1ccc(-c2nn(-c3ccccc3)cc2CNCc2cccnc2)c(F)c1,inactive
18,Cc1cc(Br)ccc1OCCn1ccnc1,inactive
19,C=CCn1c(CCNC(=O)C(C)(C)C)nc2ccccc21,inactive
20,Cc1cc(Cl)cc(C)c1OCCCCn1ccnc1,inactive

row,SMILES,outcome
1,Cc1sc2nc(CSc3ccccc3)nc(NCCN(C)C)c2c1C,inactive
2,CCN1CCN(c2c(S(=O)(=O)c3ccc(C)c(C)c3)cnc3ccc(F)cc23)CC1,inactive
3,Cc1ccc(C)c(OCCCCn2ccnc2)c1,inactive
4,Cc1ccccc1NC(=S)NCCc1ccccn1,inactive
5,CN(C)C(CNC(=O)Cc1cccc(C(F)(F)F)c1)c1ccco1 (stereo not given),inactive
6,CCOc1ccccc1CN1CCNC(=O)C1CC(=O)NCCc1ccccn1 (stereo not given),inactive
7,CCOc1ccc2ncc(C(=O)c3ccc(OC)cc3)c(N3CCN(CC)CC3)c2c1,inactive
8,Cc1cc(NC(=O)CN2CCc3ccccc3C2)nc2c1c(=O)oc1ccccc12,inactive
9,Cc1ccccc1C(=O)NNC(=S)NC(=O)c1ccccc1,inactive
10,CCOC(=O)C1CCCN(C(c2ccccn2)c2c(C)[nH]c3ccccc23)C1 (stereo not given),inactive
11,COc1cc(/C=C/C(=O)c2ccc3c(c2)OCO3)cc(Cl)c1O,inactive
12,CN(C)C(CNC(=O)/C=C/c1cccc(Cl)c1)c1ccccc1 (stereo not given),inactive
13,COc1ccc(C(=O)NC(=S)NNC(=O)c2c(-c3ccccc3)noc2C)cc1,inactive
14,O=S(=O)(c1ccc(Cl)cc1)N1CCN2CCCC2C1 (stereo not given),inactive
15,Cc1ccc(-n2cc(CNCC3CC(=O)N(C4CC4)C3)c(-c3cccc(C)c3)n2)cc1 (stereo not given),inactive
16,CCCCCSc1nnc2c(n1)OC(c1cccn1C)N(C(C)=O)c1ccccc1-2 (stereo not given),inactive
17,CCCCC(c1nnnn1CC1CCCO1)N1CCN(c2nc3ccccc3s2)CC1 (stereo not given),inactive
18,CCN(CCCNS(=O)(=O)c1cc(-c2cc(C)no2)ccc1C)Cc1ccccc1,inactive
19,COc1ccc(-c2nc(CN3CCC(C(=O)NC4CCCC4)CC3)c(C)o2)cc1OC,inactive
20,CCN(CC)CCSc1nc2ccc(OC)cc2[nH]1,inactive

# Molecular target: Short transient receptor potential channel 4 (Mus musculus) (UniProt Q9QUQ5)
# Test: calcium flux activators in TRPC4/5HT1a cells, counter-screen for TRPC4 activator project, cell-based, second counter screen, HEK293 TRPC4/5HT1a, Fluo-4 (AID 434977;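 active = calcium signal rise above buffer-control mean plus 5 SD in both duplicates, and also a hit in the primary screen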;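 as to activation: plate controls were assay buffer for no effect and maximal serotonin response for full effect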)
# Settings: Fluo-4 calcium flux, at 10 µM; stronger effect = higher value
SMILES,activation,outcome
CC(C)c1ccc(NC(=S)N(C)CCc2ccccn2)cc1,25.6% (active),–
CCN1CCN(c2ccc(S(=O)(=O)N3CCCCC3)cc2NC(=O)COc2ccccc2)CC1,16.8% (active),–
COC(=O)c1ccccc1N=Nc1c(N)[nH][nH]c1=O,51.2% (active),–
CCc1nc(NCCc2ccccn2)c2nnn(Cc3ccccc3F)c2n1,36.2% (active),–
COC(=O)c1ccc(N2CCN(C)CC2)c(NC(=O)COc2ccccc2)c1,12.3% (active),–
CCC1(c2ccc(F)cc2)NC(=O)N(CC(=O)c2cc(C)n(C3CC3)c2C)C1=O (stereo not given),27% (active),–
CCOC(=O)C1(CC2CCCCO2)CCN(Cc2c(C)cc(C)cc2-n2cccn2)CC1 (stereo not given),–,inactive
Cc1ccc(Cl)cc1NC(=O)CNCC(c1ccccc1)N(C)C (stereo not given),–,inactive
CCOC(=O)C1(CCOc2ccccc2)CCN(Cc2ccc3c(c2)OCCO3)CC1,–,inactive
CCOc1ccccc1CN1CCNC(=O)C1CC(=O)N(C)CCc1ccccn1 (stereo not given),72.6% (active),–
CN(CCc1ccccn1)C(=O)CC1C(=O)NCCN1Cc1ccccc1C(F)(F)F (stereo not given),50.4% (active),–
Cc1ccc(C)c(OCCCCCn2ccnc2)c1,25.7% (active),–
O=C(C1CCCN(Cc2ccccc2F)C1)N1CCc2ccccc2C1 (stereo not given),40.5% (active),–
CCOC(=O)C1(CCCc2ccccc2)CCN(Cc2cn(CC)nc2C)CC1,–,inactive
NCCSc1c(-c2ccc(Cl)cc2)[nH]c2ccccc12,8.63% (active),–
CN(C)CCCN(C(=O)c1ccc(C(=O)c2ccccc2)cc1)c1nc2ccc(F)cc2s1,–,inactive
COc1ccc(-c2nn(-c3ccccc3)cc2CNCc2cccnc2)c(F)c1,–,inactive
Cc1cc(Br)ccc1OCCn1ccnc1,11.7% (active),–
C=CCn1c(CCNC(=O)C(C)(C)C)nc2ccccc21,30.7% (active),–
Cc1cc(Cl)cc(C)c1OCCCCn1ccnc1,36.8% (active),–

SMILES,activation,outcome
Cc1sc2nc(CSc3ccccc3)nc(NCCN(C)C)c2c1C,15.2% (active),–
CCN1CCN(c2c(S(=O)(=O)c3ccc(C)c(C)c3)cnc3ccc(F)cc23)CC1,–,inactive
Cc1ccc(C)c(OCCCCn2ccnc2)c1,14.7% (active),–
Cc1ccccc1NC(=S)NCCc1ccccn1,56.5% (active),–
CN(C)C(CNC(=O)Cc1cccc(C(F)(F)F)c1)c1ccco1 (stereo not given),–,inactive
CCOc1ccccc1CN1CCNC(=O)C1CC(=O)NCCc1ccccn1 (stereo not given),17.3% (active),–
CCOc1ccc2ncc(C(=O)c3ccc(OC)cc3)c(N3CCN(CC)CC3)c2c1,–,inactive
Cc1cc(NC(=O)CN2CCc3ccccc3C2)nc2c1c(=O)oc1ccccc12,–,inactive
Cc1ccccc1C(=O)NNC(=S)NC(=O)c1ccccc1,121% (active),–
CCOC(=O)C1CCCN(C(c2ccccn2)c2c(C)[nH]c3ccccc23)C1 (stereo not given),34% (active),–
COc1cc(/C=C/C(=O)c2ccc3c(c2)OCO3)cc(Cl)c1O,69.2% (active),–
CN(C)C(CNC(=O)/C=C/c1cccc(Cl)c1)c1ccccc1 (stereo not given),–,inactive
COc1ccc(C(=O)NC(=S)NNC(=O)c2c(-c3ccccc3)noc2C)cc1,105% (active),–
O=S(=O)(c1ccc(Cl)cc1)N1CCN2CCCC2C1 (stereo not given),18.1% (active),–
Cc1ccc(-n2cc(CNCC3CC(=O)N(C4CC4)C3)c(-c3cccc(C)c3)n2)cc1 (stereo not given),–,inactive
CCCCCSc1nnc2c(n1)OC(c1cccn1C)N(C(C)=O)c1ccccc1-2 (stereo not given),18% (active),–
CCCCC(c1nnnn1CC1CCCO1)N1CCN(c2nc3ccccc3s2)CC1 (stereo not given),12.7% (active),–
CCN(CCCNS(=O)(=O)c1cc(-c2cc(C)no2)ccc1C)Cc1ccccc1,68.6% (active),–
COc1ccc(-c2nc(CN3CCC(C(=O)NC4CCCC4)CC3)c(C)o2)cc1OC,–,inactive
CCN(CC)CCSc1nc2ccc(OC)cc2[nH]1,31.6% (active),–
